# Bioassay records: PubChem BioAssay, several laboratories
# Shown are actives, neighbours in structure and some others; about 0.81% of the full set was active somewhere.
# Bfl-1 Bim block: inhibitors of Bim binding to Bfl-1, primary screen, biochemical, multiplexed, bead-based flow cytometry | Bim-Bfl-1 binding inhibition | inhibition, % at 10 µM | 0.12% of 190,000 active | Bcl-2-related protein A1 (Homo sapiens), Q16548 | AID 1008, 2008
# Bcl-XL Bim block: inhibitors of Bim-Bcl-XL binding, primary screen, biochemical, multiplexed, bead flow cytometry, human Bcl-XL | Bcl-2-like protein 1 (Homo sapiens), Q07817 | Bim peptide-Bcl-XL binding, fluorescence | inhibition, % at 10 µM | 0.04% of 190,000 active | AID 1007, 2008
# BCLXL inh: inhibitors of human Bcl-xL, primary screen, biochemical, fluorescence polarization, HTS | Bcl-2-like protein 1 (Homo sapiens), Q07817 | GST-Bcl-xL / FITC-Bim BH3 peptide fluorescence polarization | inhibition, % at 10.9 µM | 0.7% of 320,000 active;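 active = inhibition above the mean of all tested compounds plus 3 SD, cutoff set per campaign, cut at about 30% in these data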;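 also: inhibitors lower millipolarization by displacing the labeled peptide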
# Bcl-B Bim block: inhibitors of Bim-Bcl-B binding, primary screen, biochemical, multiplexed, human Bcl-2 family | bead-based flow cytometry, Bim peptide-Bcl-B binding | 0.073% of 190,000 active | Bcl-2-like protein 10 (Homo sapiens), Q9HD36 | inhibition, % at 10 µM | AID 951, 2007
# Target sequence (Q9HD36 whole entry, looked up): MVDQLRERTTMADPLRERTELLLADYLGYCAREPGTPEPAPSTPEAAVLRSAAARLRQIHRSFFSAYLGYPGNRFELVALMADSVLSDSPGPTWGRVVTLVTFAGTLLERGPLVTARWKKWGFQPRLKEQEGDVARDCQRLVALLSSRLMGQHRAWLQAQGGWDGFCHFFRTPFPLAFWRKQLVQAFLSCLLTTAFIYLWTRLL
# Bcl-2 Bim block: inhibitors of Bim-Bcl-2 binding, primary screen, biochemical, multiplexed, human Bcl-2 family | Apoptosis regulator Bcl-2 (Homo sapiens), P10415 | Bead-based flow cytometry, Bim peptide-Bcl-2 binding | inhibition, % at 10 µM | 0.06% of 190,000 active; in the data active = inhibition above about 40%
# Target sequence (P10415 whole entry, looked up): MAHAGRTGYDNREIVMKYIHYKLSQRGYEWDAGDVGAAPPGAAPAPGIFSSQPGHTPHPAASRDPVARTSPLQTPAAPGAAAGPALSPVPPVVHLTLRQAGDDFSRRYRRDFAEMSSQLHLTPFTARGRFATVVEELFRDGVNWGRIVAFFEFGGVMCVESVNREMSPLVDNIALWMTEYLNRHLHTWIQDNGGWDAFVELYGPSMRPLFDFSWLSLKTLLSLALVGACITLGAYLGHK
# Bcl-W Bim block: inhibitors of Bim binding to Bcl-W, primary screen, biochemical, multiplexed, bead-based flow cytometry; Bcl-2-like protein 2 (Homo sapiens), Q92843; Bim peptide-Bcl-W binding; inhibition, % at 10 µM; 0.02% of 190,000 active; AID 952, 2007;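 also: higher means less fluorescent Bim peptide bound to Bcl-W beads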
# A number is an active result; n = inactive; u = inconclusive; x = no result shown; + = active, no number. Rule as the data show it, unless noted: active = inhibition above about 40%.
SMILES,Bfl-1 Bim block,Bcl-XL Bim block,BCLXL inh,Bcl-B Bim block,Bcl-2 Bim block,Bcl-W Bim block
CCOC(=O)C1=C(O)/C(=C/c2cn(CC(=O)NCC3CCCO3)c3ccccc23)SC1=Nc1ccc(C)cc1 (configuration not stated),x,x,80.5,x,x,x
O=C1N/C(=C/c2cccn2-c2ccc(F)cc2)C(=O)N1Cc1ccccc1F,n,n,n,n,n,n
Cc1ccc(NC(=O)CSc2nc3ccccc3c(=O)n2CCCN2CCCCC2)cc1Cl,n,n,n,71.0,62.0,n
CN(c1ccccc1)S(=O)(=O)c1cccc(NC(=O)CN2CCCc3ccccc32)c1,x,x,n,x,x,x
O=C(C[n+]1ccc(-c2nnc3n2CCC3)cc1)c1ccc(Cl)c(Cl)c1,n,n,n,43,n,n
CN(c1ccccc1)S(=O)(=O)c1ccc(Cl)nc1,n,n,n,n,n,n
CN(CC(=O)Nc1cccc(F)c1)C(=O)CCc1nc2sc3c(c2c(=O)[nH]1)CCCC3,x,x,n,x,x,x
COc1cc(OC)c(OC)cc1/C=C1\Oc2cc(OCC(=O)N3Cc4ccccc4C[C@H]3C(=O)O)ccc2C1=O,x,x,n,x,x,x
CCC(C)[C@H](NC(=O)C1CC(=O)N(c2ccc3c(c2)OCCO3)C1)C(=O)NC1CCCC1 (some centres not stated),x,x,n,x,x,x
Cn1nc(-c2ccccc2)c(N2CCCCC2)cc1=O,n,n,n,n,n,n
O=C(O)c1ccc(NC2=C/C(=N/S(=O)(=O)c3ccccc3)c3ccccc3C2=O)cc1,47.0,n,x,n,n,n
Cc1ccc(OCC(=O)NNC(=O)Nc2ccc(Cl)cc2)c(Br)c1,x,x,n,x,x,x
Cc1nn(C(C)C(=O)NCCCN2CCCCCC2)c(=O)c2cc3sccc3n12 (configuration not stated),x,x,n,x,x,x
CC(=O)C1=C(C)OC(N)=C(C#N)C1c1ccncc1 (configuration not stated),n,n,30,n,n,n
N#Cc1cnn(-c2ccccc2)c1NC(=O)c1ccccc1F,x,x,n,x,x,x
O=C1NC(=S)CN1c1ccccc1,x,x,70,x,x,x
Cn1c(=O)c(/C=C/c2ccccc2)nc2ccccc21,n,n,35,n,n,n
COC(=O)C1=C(C)OC(N)=C(C#N)C1c1cccnc1 (configuration not stated),n,n,n,n,n,n
CCS(=O)(=O)c1nc(S(=O)(=O)c2ccc(C)cc2)c(N2CCN(C)CC2)s1,x,x,n,x,x,x
COc1ccc(C(=O)C[n+]2ccc(-c3nnc4n3CCC4)cc2)cc1,n,n,n,n,n,n
NS(=O)(=O)c1cccc(NC(=O)CN2CCc3ccccc32)c1,n,n,63,n,n,n
CCC(C)(C)n1nnnc1C(C(C)C)N(Cc1ccco1)Cc1cc2cc3c(cc2[nH]c1=O)OCO3 (configuration not stated),n,n,45,n,n,n
O=C(CN1CCc2ccccc21)NC(=O)NC1CCCCC1,x,x,n,x,x,x
c1ccc2nc(N3CCOCC3)c(N3CCOCC3)nc2c1,n,n,n,n,n,n
O=c1[nH]c(=S)[nH]c2nc(-c3ccccc3)cnc12,x,x,n,x,x,x
SMILES,Bfl-1 Bim block,Bcl-XL Bim block,BCLXL inh,Bcl-B Bim block,Bcl-2 Bim block,Bcl-W Bim block
Cc1cccn2c(=O)c3cc(C(N)=S)c(=N)n(CCCN4CCOCC4)c3nc12,50,n,33,48,n,n
CCCOC(=O)C1=C(C)N(C)C(=O)NC1c1cc2c(cc1[N+](=O)[O-])OCO2 (configuration not stated),n,n,43,n,n,n
Cc1ccc(NC(=O)N2CCc3ccccc3C2)c(C)c1,x,x,n,x,x,x
Cc1ccc(C(=O)N/N=C/c2ccc(-c3ccc(Br)cc3[N+](=O)[O-])o2)o1,x,x,50.6,x,x,x
CCC(=O)OC1(C)C(=O)C=C2C=C(CCCCNC(=O)OC(C)(C)C)OC=C2C1=O (configuration not stated),x,x,n,x,x,x
Cc1ccc2c(c1)C(c1ccc(F)cc1)N(C(=O)c1ccccc1Br)CC(=O)N2 (configuration not stated),x,x,n,x,x,x
Cc1cc2nc3c(=O)[nH]c(=S)[nH]c3nc2cc1NC(=O)C(F)(F)F,x,x,+,x,x,x
CC(=O)Oc1ccc2c(c1)Oc1cc(OC(C)=O)ccc1C21OC(=O)c2ccccc21,x,x,180.9,x,u,x
Cc1ccc(C)c(S(=O)(=O)C(C#N)c2nc3ccccc3nc2N2CCOCC2)c1 (configuration not stated),n,n,n,n,n,n
C#CCOCCOCCOCCNc1nc(N2CCN(C(=O)[C@H]([C@@H](C)CC)n3cc([C@@H](N)CC(C)C)nn3)CC2)nc(N2CCN(C(=O)[C@H](CCCCN)n3cc([C@@H](N)CO)nn3)CC2)n1,n,n,n,n,n,n
c1ccc2c(c1)nc(N1CCN(C3CCCCC3)CC1)c1nnnn12,n,n,x,n,n,n
CC1(c2ccc3ccccc3c2)NC(=O)N(CC(=O)N2CCN(c3ccccc3O)CC2)C1=O (configuration not stated),x,x,n,x,x,x
Nc1ccc(-c2c3ccc(=O)cc-3oc3cc(O)ccc23)cc1C(=O)O,x,x,106,x,x,x
COc1ccc(NC(=O)c2cccc(NC3=NC4CS(=O)(=O)CC4S3)c2)cc1Cl (configuration not stated),x,x,n,x,x,x
COc1ccccc1CNC(=O)CCN1C(=O)c2ccccc2C1=O,x,x,n,x,x,x
C=CCn1c(SCC(=O)N2CCOCC2)nnc1C(C)NC(=O)c1ccccc1 (configuration not stated),x,x,n,x,x,x
CC(C)CCN1C(=O)c2cccc3c(N)ccc(c23)C1=O,x,x,173,x,x,x
O=C1N/C(=C/c2cccn2-c2ccccc2)C(=O)N1Cc1ccc(F)cc1,42,n,n,n,n,n
Cc1cccc(N2C(=O)c3cccc4c(N)ccc(c34)C2=O)c1,x,x,+,x,x,x
Brc1ccc2ncnc(Nc3ccc(N4CCOCC4)cc3)c2c1,n,n,n,48,n,n
CN(C)S(=O)(=O)c1cc(NC(=O)CNCCN2CCOCC2)ccc1Cl,x,x,n,x,x,x
OCCNc1nc(-c2ccccc2)nc2c1oc1ccccc12,x,x,n,x,x,x
Cc1cccc(S(=O)(=O)C(C#N)c2nc3ccccc3nc2N2CCCC2)c1 (configuration not stated),n,n,n,n,n,n
Clc1ccc(NCc2cccnc2)cc1,x,x,n,x,x,x
CC(C)(C)C1CC=C2C(C#N)=C(N)C(C#N)(C#N)C(c3cccs3)C2C1 (configuration not stated),x,x,60,x,x,x
